Experimental data published in the supplement of paper PMC10849652.
Targets with a hit are over-represented here; the source holds about 7,900 in all. About 0.6% of all pairs of compound and target were hits. A number with no mark means an inactive call.

What follows are targets tested with COc1cc(Nc2ncc3c(n2)-c2ccc(Cl)cc2C(c2c(F)cccc2OC)=NC3)ccc1C(=O)O [alisertib] (assay: log2 fold change, soluble protein after heating vs DMSO (PISA); higher = thermal stabilisation; K562 cells, 10 uM, 30 min; active = over 0.2 and 3.5 SD of the protein, either way, in both replicates (recomputed)).
How it was run: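 K562 cells at 2×10^6 cells/mL were exposed to 10 μM compound for 30 min, then aliquots were heated for 3 min across 48°C-58°C, pooled, and extracted in PBS containing 0.5% NP-40 at 4°C. The supernatant after 21,000xg for 90 min was taken as soluble protein and measured by TMTpro 16plex LC-MS/MS with channel sums equalised. Thermal stability is reported relative to control samples, with values from duplicates. Fold changes are given on a log2 scale.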

UniProt O43861, sequence (O43861 whole entry, looked up): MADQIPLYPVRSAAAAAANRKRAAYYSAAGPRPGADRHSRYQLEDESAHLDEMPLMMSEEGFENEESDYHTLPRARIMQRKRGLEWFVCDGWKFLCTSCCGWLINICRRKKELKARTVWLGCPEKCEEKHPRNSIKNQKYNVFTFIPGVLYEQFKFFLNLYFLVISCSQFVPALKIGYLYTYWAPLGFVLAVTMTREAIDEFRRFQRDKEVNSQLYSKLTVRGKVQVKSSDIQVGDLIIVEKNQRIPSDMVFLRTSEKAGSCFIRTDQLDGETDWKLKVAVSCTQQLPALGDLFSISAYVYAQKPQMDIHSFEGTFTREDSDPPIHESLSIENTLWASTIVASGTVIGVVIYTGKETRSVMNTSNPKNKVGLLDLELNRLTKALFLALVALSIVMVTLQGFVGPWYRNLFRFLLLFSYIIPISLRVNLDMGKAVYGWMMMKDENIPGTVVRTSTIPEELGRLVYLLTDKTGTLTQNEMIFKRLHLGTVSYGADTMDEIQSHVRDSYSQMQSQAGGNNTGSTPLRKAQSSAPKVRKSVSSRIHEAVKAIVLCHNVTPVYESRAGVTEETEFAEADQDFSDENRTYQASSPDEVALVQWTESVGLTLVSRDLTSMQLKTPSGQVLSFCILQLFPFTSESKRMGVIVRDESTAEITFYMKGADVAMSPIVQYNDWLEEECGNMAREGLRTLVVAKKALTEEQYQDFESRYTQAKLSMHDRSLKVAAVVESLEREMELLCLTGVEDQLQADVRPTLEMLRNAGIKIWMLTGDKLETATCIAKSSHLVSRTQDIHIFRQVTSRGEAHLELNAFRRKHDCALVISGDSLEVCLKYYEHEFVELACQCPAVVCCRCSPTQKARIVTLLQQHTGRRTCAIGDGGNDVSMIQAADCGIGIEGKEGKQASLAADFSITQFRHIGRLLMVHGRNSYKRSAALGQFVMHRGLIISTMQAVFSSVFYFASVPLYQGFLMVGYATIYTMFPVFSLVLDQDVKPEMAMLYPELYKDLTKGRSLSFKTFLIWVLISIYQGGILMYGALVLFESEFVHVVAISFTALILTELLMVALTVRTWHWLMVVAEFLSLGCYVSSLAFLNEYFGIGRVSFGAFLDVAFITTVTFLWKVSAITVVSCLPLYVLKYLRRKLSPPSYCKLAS
UniProt Q9BRQ8, sequence (Q9BRQ8 whole entry, looked up): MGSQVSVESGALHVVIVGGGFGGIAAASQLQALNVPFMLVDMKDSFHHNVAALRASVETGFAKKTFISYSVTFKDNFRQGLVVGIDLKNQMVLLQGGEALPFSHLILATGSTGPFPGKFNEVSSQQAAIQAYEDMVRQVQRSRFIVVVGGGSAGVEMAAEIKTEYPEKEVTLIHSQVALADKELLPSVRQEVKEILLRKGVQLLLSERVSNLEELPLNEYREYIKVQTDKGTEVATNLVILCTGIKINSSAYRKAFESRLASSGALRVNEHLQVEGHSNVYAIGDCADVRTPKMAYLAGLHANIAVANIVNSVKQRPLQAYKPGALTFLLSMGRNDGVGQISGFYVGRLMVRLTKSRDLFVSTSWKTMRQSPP
UniProt Q9UKG1, sequence (Q9UKG1 whole entry, looked up): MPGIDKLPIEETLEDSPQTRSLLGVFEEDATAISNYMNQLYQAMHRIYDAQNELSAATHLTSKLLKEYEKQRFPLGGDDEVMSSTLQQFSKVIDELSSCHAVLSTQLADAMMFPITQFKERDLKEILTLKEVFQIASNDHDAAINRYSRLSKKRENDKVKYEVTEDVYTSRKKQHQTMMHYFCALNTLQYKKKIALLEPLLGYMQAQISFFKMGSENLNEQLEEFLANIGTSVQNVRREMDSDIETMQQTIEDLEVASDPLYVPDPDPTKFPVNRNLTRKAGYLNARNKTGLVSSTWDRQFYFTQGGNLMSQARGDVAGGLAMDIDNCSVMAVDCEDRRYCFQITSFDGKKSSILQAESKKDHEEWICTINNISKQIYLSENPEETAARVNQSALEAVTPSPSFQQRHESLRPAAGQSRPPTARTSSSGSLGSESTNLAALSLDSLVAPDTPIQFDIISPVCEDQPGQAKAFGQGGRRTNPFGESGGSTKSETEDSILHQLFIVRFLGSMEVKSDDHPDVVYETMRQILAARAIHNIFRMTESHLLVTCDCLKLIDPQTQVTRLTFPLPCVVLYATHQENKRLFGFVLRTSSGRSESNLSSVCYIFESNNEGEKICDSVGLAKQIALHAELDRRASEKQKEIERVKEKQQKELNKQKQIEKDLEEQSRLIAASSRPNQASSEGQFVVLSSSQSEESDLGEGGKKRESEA
UniProt Q16186, sequence (Q16186 whole entry, looked up): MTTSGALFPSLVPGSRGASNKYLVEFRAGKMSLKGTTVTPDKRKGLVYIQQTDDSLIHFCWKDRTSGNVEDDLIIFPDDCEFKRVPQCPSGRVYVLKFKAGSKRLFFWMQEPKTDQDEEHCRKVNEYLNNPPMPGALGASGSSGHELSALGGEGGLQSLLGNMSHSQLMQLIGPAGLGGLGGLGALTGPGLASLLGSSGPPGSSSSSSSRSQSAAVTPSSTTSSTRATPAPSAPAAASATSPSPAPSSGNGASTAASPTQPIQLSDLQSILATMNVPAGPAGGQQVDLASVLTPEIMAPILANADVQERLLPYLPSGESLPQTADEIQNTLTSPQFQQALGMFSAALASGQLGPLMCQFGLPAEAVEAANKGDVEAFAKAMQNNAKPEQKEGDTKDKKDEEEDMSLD
UniProt P05091, sequence (P05091 whole entry, looked up): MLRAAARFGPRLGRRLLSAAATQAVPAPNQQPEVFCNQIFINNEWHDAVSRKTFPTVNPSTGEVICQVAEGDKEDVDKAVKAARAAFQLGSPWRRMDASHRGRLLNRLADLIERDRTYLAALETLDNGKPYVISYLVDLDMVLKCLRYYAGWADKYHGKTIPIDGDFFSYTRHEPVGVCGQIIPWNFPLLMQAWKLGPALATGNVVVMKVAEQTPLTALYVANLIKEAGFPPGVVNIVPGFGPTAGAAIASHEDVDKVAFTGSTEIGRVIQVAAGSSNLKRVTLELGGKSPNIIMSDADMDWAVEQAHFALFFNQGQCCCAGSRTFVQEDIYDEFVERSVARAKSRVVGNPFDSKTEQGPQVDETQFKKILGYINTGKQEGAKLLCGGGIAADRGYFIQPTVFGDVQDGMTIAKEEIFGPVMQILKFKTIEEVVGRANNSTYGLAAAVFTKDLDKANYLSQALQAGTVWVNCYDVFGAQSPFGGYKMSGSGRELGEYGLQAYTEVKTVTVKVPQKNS
UniProt Q2TAA5, sequence (Q2TAA5 whole entry, looked up): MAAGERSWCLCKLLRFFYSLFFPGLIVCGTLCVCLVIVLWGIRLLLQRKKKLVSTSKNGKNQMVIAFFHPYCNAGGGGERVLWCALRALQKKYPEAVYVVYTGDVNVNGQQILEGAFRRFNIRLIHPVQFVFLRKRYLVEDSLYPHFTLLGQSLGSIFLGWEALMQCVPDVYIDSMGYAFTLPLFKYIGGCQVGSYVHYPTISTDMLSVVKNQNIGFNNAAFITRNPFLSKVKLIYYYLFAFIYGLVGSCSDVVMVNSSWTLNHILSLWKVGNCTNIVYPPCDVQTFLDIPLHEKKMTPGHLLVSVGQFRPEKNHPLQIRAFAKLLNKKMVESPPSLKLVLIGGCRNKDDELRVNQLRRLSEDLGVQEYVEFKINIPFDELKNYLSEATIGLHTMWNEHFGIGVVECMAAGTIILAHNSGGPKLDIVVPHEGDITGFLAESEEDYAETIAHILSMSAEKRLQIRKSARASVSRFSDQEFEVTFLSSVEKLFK
UniProt Q96P47, sequence (Q96P47 whole entry, looked up): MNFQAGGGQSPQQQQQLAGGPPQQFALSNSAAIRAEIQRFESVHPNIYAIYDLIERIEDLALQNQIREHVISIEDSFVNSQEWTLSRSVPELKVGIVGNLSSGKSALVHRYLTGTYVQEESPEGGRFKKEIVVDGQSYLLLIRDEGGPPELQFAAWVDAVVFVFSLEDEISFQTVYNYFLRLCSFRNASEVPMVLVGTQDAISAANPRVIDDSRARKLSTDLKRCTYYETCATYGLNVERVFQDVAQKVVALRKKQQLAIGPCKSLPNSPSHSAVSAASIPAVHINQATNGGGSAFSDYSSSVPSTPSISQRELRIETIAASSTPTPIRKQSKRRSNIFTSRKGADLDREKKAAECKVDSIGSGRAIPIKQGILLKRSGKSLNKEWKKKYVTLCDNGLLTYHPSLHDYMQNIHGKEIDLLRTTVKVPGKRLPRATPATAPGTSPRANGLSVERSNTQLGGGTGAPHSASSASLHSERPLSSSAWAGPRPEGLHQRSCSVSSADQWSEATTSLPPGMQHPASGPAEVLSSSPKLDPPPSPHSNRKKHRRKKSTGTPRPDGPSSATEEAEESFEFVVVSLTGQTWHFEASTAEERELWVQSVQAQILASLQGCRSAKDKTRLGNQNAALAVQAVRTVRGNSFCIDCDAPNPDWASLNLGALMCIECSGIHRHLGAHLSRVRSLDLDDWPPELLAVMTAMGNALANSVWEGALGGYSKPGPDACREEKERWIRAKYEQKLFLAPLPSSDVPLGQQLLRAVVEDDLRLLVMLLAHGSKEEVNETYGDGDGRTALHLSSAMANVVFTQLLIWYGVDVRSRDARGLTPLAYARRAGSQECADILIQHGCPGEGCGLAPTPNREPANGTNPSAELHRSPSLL
UniProt Q9Y312, sequence (Q9Y312 whole entry, looked up): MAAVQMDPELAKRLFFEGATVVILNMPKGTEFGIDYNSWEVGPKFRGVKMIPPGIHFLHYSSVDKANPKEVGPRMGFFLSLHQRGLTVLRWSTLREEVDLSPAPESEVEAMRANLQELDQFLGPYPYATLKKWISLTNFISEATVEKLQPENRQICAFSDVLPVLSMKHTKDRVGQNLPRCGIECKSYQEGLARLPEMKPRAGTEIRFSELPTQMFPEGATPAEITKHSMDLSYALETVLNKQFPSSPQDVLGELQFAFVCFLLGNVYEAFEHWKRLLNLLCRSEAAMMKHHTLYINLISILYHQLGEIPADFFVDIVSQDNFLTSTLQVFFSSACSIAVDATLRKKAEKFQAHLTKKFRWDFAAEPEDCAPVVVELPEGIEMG
UniProt Q16864, sequence (Q16864 whole entry, looked up): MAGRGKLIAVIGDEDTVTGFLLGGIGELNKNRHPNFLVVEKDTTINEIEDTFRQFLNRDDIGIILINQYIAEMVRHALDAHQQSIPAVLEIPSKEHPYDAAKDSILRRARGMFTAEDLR

Target | log2 fold change
ARGLU1 (UniProt Q9NWB6) | -0.13
AP4S1 (UniProt Q9Y587) | -0.098
ACTR1B (UniProt P42025) | -0.163
ALG11 (UniProt Q2TAA5) | -0.075
AKR1C2 (UniProt P52895) | -0.012
ATG9A (UniProt Q7Z3C6) | 0.064
ADH5 (UniProt P11766) | -0.039
AAR2 (UniProt Q9Y312) | -0.129
APPL1 (UniProt Q9UKG1) | -0.001
ACAD9 (UniProt Q9H845) | -0.012
ACOX3 (UniProt O15254) | 0.555
ALDH2 (UniProt P05091) | 0.015
ARL1 (UniProt P40616) | -0.124
AGAP3 isoform 4 (UniProt Q96P47) | -0.073
ATP1B3 (UniProt P54709) | -0.032
ATP6AP1 (UniProt Q15904) | 0.166
ACSL1 (UniProt P33121) | 0.015

Target | log2 fold change
ALDH9A1 isoform 3 (UniProt P49189) | 0.017
BOP1 (UniProt Q14137) | -0.131
ATF7 isoform 6 (UniProt P17544) | -0.007
ATP6V1F isoform 2 (UniProt Q16864) | -0.158
BTAF1 (UniProt O14981) | 0.175
AIFM2 (UniProt Q9BRQ8) | -0.078
AFG1L (UniProt Q8WV93) | -0.065
BCCIP isoform 2 (UniProt Q9P287) | 0.024
ANXA5 (UniProt P08758) | -0.006
ADRM1 (UniProt Q16186) | -0.031
ATP9B (UniProt O43861) | -0.039
ACSL3 (UniProt O95573) | 0.026
ATP23 (UniProt Q9Y6H3) | -0.033
ACO2 (UniProt Q99798) | -0.016
ARFIP1 (UniProt P53367) | 1.31
AGPAT5 (UniProt Q9NUQ2) | 0.113
AARS2 (UniProt Q5JTZ9) | 0.016
